From PubChem BioAssay
Hits are enriched below; roughly 1.8% of the tested compounds scored in any of these assays.
Myeloid diff MLP: myeloid differentiation induction. ER-HoxA9 myeloid progenitors, lysozyme-GFP differentiation, flow cytometry. calls only at 10 µM. 360,000 compounds, 1% hits. AID 624256;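 active means normalized GFP-positive differentiation at or above the plate's own cutoff, the solvent-only control mean plus 3 SD; inconclusive means no clear call, values can overlap the other calls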;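 further: cells exposed to compound for four days before flow analysis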
ABCB6 inh 2: blocks the human ABCB6 transporter. Q9NP58. fluorescence ratio to DMSO, % at 10 µM. 360,000 compounds, 0.19% hits. K562-ABCB6 porphyrin accumulation, flow cytometry, 1 h; hits give low values;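 active means fluorescence ratio to DMSO below 75%, the collection mean minus 3 SD; inconclusive means too few cells collected in the well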;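 further: signal is porphyrin accumulated inside mitochondria; lower ratio means ABCB6 inhibition with less porphyrin fluorescence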
Target sequence (Q9NP58 whole entry, looked up): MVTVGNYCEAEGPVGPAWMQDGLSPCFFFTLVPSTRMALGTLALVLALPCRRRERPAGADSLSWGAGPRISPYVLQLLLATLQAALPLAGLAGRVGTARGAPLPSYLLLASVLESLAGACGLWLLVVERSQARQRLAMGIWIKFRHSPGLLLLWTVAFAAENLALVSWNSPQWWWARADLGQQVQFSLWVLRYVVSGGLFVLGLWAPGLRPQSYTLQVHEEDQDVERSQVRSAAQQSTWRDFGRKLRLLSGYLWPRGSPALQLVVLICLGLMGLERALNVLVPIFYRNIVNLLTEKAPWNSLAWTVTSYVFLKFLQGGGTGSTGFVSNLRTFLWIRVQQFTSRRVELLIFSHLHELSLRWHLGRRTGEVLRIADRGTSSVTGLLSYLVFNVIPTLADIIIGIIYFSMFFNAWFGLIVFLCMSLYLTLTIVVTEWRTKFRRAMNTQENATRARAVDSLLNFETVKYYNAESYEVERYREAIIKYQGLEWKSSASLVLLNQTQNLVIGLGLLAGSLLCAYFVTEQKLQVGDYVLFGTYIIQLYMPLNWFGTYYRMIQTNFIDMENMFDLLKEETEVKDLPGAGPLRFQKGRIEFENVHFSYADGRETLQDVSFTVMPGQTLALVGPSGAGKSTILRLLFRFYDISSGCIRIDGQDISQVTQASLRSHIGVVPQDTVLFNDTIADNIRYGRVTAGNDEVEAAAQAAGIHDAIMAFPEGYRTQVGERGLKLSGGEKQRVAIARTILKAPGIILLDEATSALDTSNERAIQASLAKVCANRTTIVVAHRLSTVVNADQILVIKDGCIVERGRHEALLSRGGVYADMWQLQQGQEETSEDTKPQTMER
Granule exo inh: lytic granule exocytosis inhibition; inhibition, % at 10 µM; 360,000 compounds, 0.66% hits; TALL-104 LAMP-1 surface exposure, flow cytometry; cells stimulated with thapsigargin and PMA;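 active means inhibition above about 55%, limit read from the data; inconclusive means no clear call, values can overlap the other calls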
Numbers stand for hits; . = inactive; ? = inconclusive; / = not tested or not shown; + = active, no number.

SMILES | Myeloid diff MLP | ABCB6 inh 2 | Granule exo inh
CN(CC(=O)Nc1ccccc1C(F)(F)F)C(=O)CN1C(=O)C2CCCCC2C1=O (centres undefined) | / | . | .
ClCC1NCC(c2ccccc2Cl)c2c1[nH]c1ccccc21 (centres undefined) | + | . | .
Cc1cc(C)nc(NC(=NCCc2c[nH]c3ccccc23)NC(=O)c2ccco2)n1 | . | . | 95
CC1(C)CC(=O)C2=C(C1)N(CC1CCCO1)C(=O)NC2(C(F)(F)F)C(F)(F)F (centres undefined) | . | . | .
C/C(=N\NC(=S)Nc1cc(S(=O)(=O)N2CCOCC2)ccc1Cl)c1ccc(N2CCOCC2)cc1 | + | . | .
CN(CC(=O)Nc1ccc(F)c(F)c1F)C(=O)c1nn(Cc2ccccc2)c(=O)c2ccccc12 | . | . | .
Cc1sc2nc3ccc(NCc4ccco4)nn3c(=O)c2c1C | + | . | .
COc1cccc(C2=NOC(C(=O)Nc3cc(C)on3)C2)c1 (centres undefined) | . | . | .
COc1cc(CNC(=O)c2ccc3oc(C(C)C)nc3c2)cc(OC)c1 | . | . | .
CCOc1ccc(-c2cc(C(=O)NCCCN3CCCC3)c3ccccc3n2)cc1 | . | . | .
COc1ccc(CN(C)C(c2ccccc2)c2nnnn2-c2ccccc2C)c(OC)c1C (centres undefined) | . | . | .
CC(C)C[C@H]1CN=C(Nc2ccccc2)N1CC1CCC(C(C)(C)C)CC1 (some centres undefined) | ? | . | 93
CCN1/C(=C/c2ccc3cc(C)ccc3[n+]2CC)Sc2cc(C)c(C)cc21 | / | . | 57
Cc1nc(SCC(=O)N2CCCCCC2)[nH]c(=O)c1C | . | . | .
COc1cccc2c1-c1c(C(=O)O)cccc1C2=O | . | . | .
O=C(OCc1cc(=O)n2ccsc2n1)c1ccc(OC(F)F)cc1 | . | . | .
Nc1[nH]c(C(=O)c2ccccc2)c(-c2ccccc2Br)c1C(=O)NCCc1ccc(Cl)cc1Cl | . | . | .
CCOc1ccc(Nc2ccnc3cc(Cl)ccc23)cc1 | . | . | .
CC(=O)C1=C(C)NC(SCC(=O)c2ccc(Cl)cc2)=C(C#N)C1c1ccco1 (centres undefined) | + | . | .
CCOC(=O)c1cc2c(ccn2C)n1CC(=O)N(Cc1ccccc1)c1ccc(F)cc1 | . | . | .
CCn1nc(C)cc1C(=O)N1CCCC(C(=O)c2ccccc2SC)C1 (centres undefined) | + | . | .
Cc1c(Cl)cccc1N1CC(C)(C)C1=O | . | . | .
CC(=O)Nc1ccc(NC(=O)c2ccccc2CCc2ccccc2)cc1 | / | . | .
Cc1ccccc1C(=O)Nc1ccc(N2CCN(C)CC2)nc1 | + | . | .
COc1cc(OC)cc(C(=O)NCC(=O)N2CC=C(c3ccccc3)CC2)c1 | ? | . | .
SMILES | Myeloid diff MLP | ABCB6 inh 2 | Granule exo inh
COC(=O)c1ccc(NC(=O)CCCN2C(=O)NC(C)(C)C2=O)cc1 | . | . | .
OC(c1ccc(F)c(F)c1)c1ncc(-c2ccc(F)cc2)[nH]1 (centres undefined) | . | . | .
CC(c1ccccc1)n1c(-c2ccccc2F)n[nH]c1=S (centres undefined) | . | . | .
O=C(CN1C(=O)NC(Cc2ccccc2)C1=O)Nc1ccc(F)c(Cl)c1 (centres undefined) | . | . | .
CCCCN(C(=O)CSc1nnc2ccccn12)c1c(N)n(Cc2ccccc2)c(=O)[nH]c1=O | + | . | .
COc1ccc(N2CCN(C(=O)COC(=O)/C=C/c3ccc(C(F)(F)F)cc3)CC2)cc1 | + | . | .
COc1ccc(-c2cc(-c3ccc(Cl)cc3)c(C#N)c(SCC(=O)O)n2)cc1 | . | . | .
CCCN1CCc2c(sc(NC(=O)c3ccc(S(=O)(=O)N(C)c4ccccc4)cc3)c2C(N)=O)C1 | + | . | .
CCOC(=O)C1(CCOc2ccccc2)CCN(Cc2ccc(COC)o2)CC1 | . | . | .
COc1cc(OC)cc(C(=O)N[C@H](C(=O)Nc2nc3ccc(S(C)(=O)=O)cc3s2)C(C)C)c1 | . | . | .
CCOC(=O)C1=CCN(S(=O)(=O)c2ccccc2C)C1c1cccc(Cl)c1 (centres undefined) | . | / | .
CCCCn1nnnc1C1(C)CCC(=O)N1Cc1ccco1 (centres undefined) | . | . | .
CCN(C(=O)CSc1n[nH]c(-c2ccc(OC)cc2)n1)c1c(N)n(Cc2ccccc2)c(=O)[nH]c1=O | + | . | .
C[N+](C)(C)CCC(=O)N1C/C(=C/c2ccccc2)C(=O)/C(=C\c2ccccc2)C1 | . | . | .
COc1cccc(NC(=S)NCCN2CCOCC2)c1 | . | . | .
Cc1ccc2c(c1)N(CC(=O)N1CCCCC1C)C(=O)CO2 (centres undefined) | . | . | .
O=C1/C(=C\c2ccc(Cl)cc2)CCC1CNc1ccc(Cl)cc1 (centres undefined) | + | . | .
CC1CCN(S(=O)(=O)c2ccc(NC(=O)CN3CCCC(C)C3)cc2)CC1 (centres undefined) | . | . | .
Cc1ccc(NC(=O)C2CCN(S(=O)(=O)c3ccc4c(c3)C(C)(C)C(=O)N4C)CC2)c(C)c1 | . | . | .
COc1ccc(N2CCN(C(CNC(=O)C(=O)NCCCn3ccnc3)c3ccco3)CC2)cc1 (centres undefined) | . | . | .
Cc1cc(O)c2c(c1O)C(=O)[C@]13C(=C2O)C(=O)[C@@H]2[C@@H](O)[C@H]1[C@@H]1[C@H](O)[C@H]3C(=O)C3=C(O)c4c(O)cc(C)c(O)c4C(=O)[C@]312 | + | . | .
CC(C)C(=O)N1CCC1(C)C(=O)Nc1ccc2[nH]ccc2c1 (centres undefined) | . | . | .
Cc1ccc2oc(-c3ccc(NC(=O)c4ccncc4)cc3O)nc2c1 | + | . | .
NC(=O)CSCc1nc2ccccc2s1 | . | . | .
O=c1oc2ccccc2c2nccnc12 | . | . | .
SMILES | Myeloid diff MLP | ABCB6 inh 2 | Granule exo inh
O=C(NCCN1CCN(c2ccc([N+](=O)[O-])cc2)CC1)NCc1ccccc1 | . | . | .
Cc1ccc(NCc2nnc(SCC(=O)Nc3nnc(C)s3)n2C)cc1 | . | . | .
Cc1ccc(CNC(=O)C(=O)NCC2CCCN2S(=O)(=O)c2cc(C)ccc2C)cc1 (centres undefined) | . | . | .
O=C(CC(O)(CC(=O)OCc1ccccc1)C(=O)OCc1ccccc1)OCc1ccccc1 | . | . | .
Cc1ncc(CO)c(CNc2ccc(-c3nc4ccccc4[nH]3)cc2)c1O | . | . | .
CCCCN1C(=O)C2Cc3c([nH]c4ccccc34)CN2C1=S (centres undefined) | + | . | .
CC1CCN(S(=O)(=O)c2ccc3c(c2)C(=NO)c2cc(S(=O)(=O)N4CCC(C)CC4)ccc2-3)CC1 | ? | 70 | .
Cc1noc(C)c1C(=O)OC(C)C(=O)Nc1ccc(C(N)=O)cc1 (centres undefined) | . | . | .
O=C(NCc1ccccn1)c1ccc(CNS(=O)(=O)c2ccc(F)cc2)cc1 | . | . | .
O=C(NCCCN1CCOCC1)c1ccc(Sc2ccc(Br)cc2)c([N+](=O)[O-])c1 | + | . | .
COc1ccc(S(=O)(=O)N2CCCC(C(=O)N3CCOCC3)C2)cc1OC (centres undefined) | . | . | .
O=C(CCSc1ccc(Cl)cc1)N1CCN(c2ccc(O)cc2)CC1 | + | . | .
O=S1(=O)C=C(Sc2nnc(-c3ccccc3)o2)c2ccccc21 | ? | . | .
C#CCOCCOCCOCCNc1nc(N2CCN(C(=O)CCCCCCCCCCNC(=O)[C@H](CCCCN)n3cc(C[C@@H](C)CC)nn3)CC2)nc(N2CCN(C(=O)CCCCCCCCCCNC(=O)[C@H](CCCCN)n3cc(C[C@@H](C)CC)nn3)CC2)n1 | + | . | .
COc1ccc(N2CCN(C(=O)COC(=O)/C=C/c3ccc(OC(F)F)cc3)CC2)cc1 | / | . | .
